From PubChem BioAssay AID720540 (National Center for Advancing Translational Sciences (NCATS), 2013)
Among all 1,300 compounds or so, about 460 (35%) were called active. About 39% were inconclusive and are not listed. The call rests on the fitted dose curve; in most records, active means well fitted inhibition curve with a large enough effect; inconclusive means small, poorly fitted or top-dose-only effect; inactive means flat fitted curve, though single readings scatter. This is one part of the list.

The compounds below were run against Protein phosphatase EYA2 (Homo sapiens) (UniProt O00167) (assay: qHTS for Inhibitors of the Phosphatase Activity of Eya2: Confirmatory Assay for Cherry-picked Compounds). Settings: purified EYA2 phosphatase activity, qHTS confirmation; series mostly up to 46.1 µM.
Outline: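 Eya2 (0.2 uM working solution) preincubated 10 min at room temperature with compound in pH 7.5 HEPES buffer with MgCl2, BSA, DTT. OMFP added (50 uM working solution), 10 min more; fluorescence 485/525 nm, normalized to EGTA and DMSO.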
Further: nearly all actives have a fitted effect of over 65% in size.
Potency means the concentration at half of the fitted maximal effect.

Protein phosphatase EYA2 (Homo sapiens), sequence (O00167 whole entry, looked up): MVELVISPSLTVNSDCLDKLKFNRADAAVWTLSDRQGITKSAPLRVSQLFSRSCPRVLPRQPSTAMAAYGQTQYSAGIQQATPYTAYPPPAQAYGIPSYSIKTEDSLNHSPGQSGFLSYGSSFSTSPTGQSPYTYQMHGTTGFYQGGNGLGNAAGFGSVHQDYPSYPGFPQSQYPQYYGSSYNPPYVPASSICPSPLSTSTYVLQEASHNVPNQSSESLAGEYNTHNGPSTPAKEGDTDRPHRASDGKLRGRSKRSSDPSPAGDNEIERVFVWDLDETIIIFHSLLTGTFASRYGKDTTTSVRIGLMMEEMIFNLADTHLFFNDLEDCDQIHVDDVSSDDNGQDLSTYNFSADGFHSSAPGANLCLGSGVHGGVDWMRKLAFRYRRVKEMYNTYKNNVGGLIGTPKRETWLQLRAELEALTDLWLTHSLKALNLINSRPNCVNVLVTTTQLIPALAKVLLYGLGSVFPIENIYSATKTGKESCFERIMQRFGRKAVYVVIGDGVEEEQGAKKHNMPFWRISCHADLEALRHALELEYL

Potency, active:
O=C1C(Nc2cccc(O)c2)=C(N2CCCCC2)C(=O)c2ccccc21 15.1 µM
Cc1cc(O)cc(O)c1/C=N/NC(=O)c1ccc2c(c1)OCCO2 7.57 µM
COc1ccc(/C=N/N2CCN(Cc3ccc(C)cc3)CC2)cc1Br 15.1 µM
COc1cc(C=NO)nc(-c2ccccn2)c1 1.2 µM
Cc1ccc(CNC(=O)C2CCN(S(=O)(=O)c3ccc4nc5c(c(C(=O)O)c4c3)CC(C)CC5)CC2)cc1 (configuration not stated) 8.49 µM
CC(=O)c1ccc(OC(=O)/C=C/c2ccccc2)cc1 4.26 µM
CC1(C)Nc2cccc3c(N=Nc4ccc(N=Nc5ccccc5)c5ccccc45)ccc(c23)N1 3.01 µM
O=C(/C=C/c1ccco1)Oc1cccc2cccnc12 15.1 µM
O=C(O)c1cc(-c2ccc(/C=C3\NC(=O)N(c4ccc(Cl)cc4)C3=O)o2)ccc1Cl 8.49 µM
COc1ccccc1NC(=O)C1=C(C)NC2=C(C(=O)CC(c3ccc(OC)c(OC)c3)C2)C1c1coc2ccccc2c1=O (configuration not stated) 21.3 µM
COc1cccc(/C=N/N2C(=O)CSC2=S)c1O 0.478 µM
CCOC(=O)/C(C#N)=C/c1ccc(OC(=O)c2ccccn2)cc1 8.49 µM
CC(=O)Oc1cccc2c1C(=O)c1c(OC(C)=O)cc(C(=O)O)cc1C2=O 16.9 µM
CNC(=O)c1ccc(Nc2nnc(-c3ccc(C(N)=O)cc3)c3ccccc23)cc1 4.78 µM
O=C(Oc1ccc(C(=S)N2CCOCC2)cc1)c1cccc(Cl)c1 8.49 µM
Cc1cc2oc(C(=O)N(Cc3ccc(N(C)C)cc3)CC3CCCO3)c(C)c2cc1C (configuration not stated) 8.49 µM
O=C1C(NS(=O)(=O)c2cccs2)=C(N2CCN(Cc3ccccc3)CC2)C(=O)c2ccccc21 13.5 µM
O=C(CSc1nc2ccccc2n1CCc1ccccc1)c1ccc(O)c(O)c1 13.5 µM
COc1cc(N(C)C)c(OC)cc1/C=C1\C=Cc2ccccc21 5.36 µM
CCOC(=O)c1[nH]c2ccc(C(=O)OC)cc2c1C(=O)OCC 13.5 µM
N#C/C(=C\C1=C(N2CCOCC2)C(=C\c2ccccc2)/CC1)C(=O)Nc1ccccc1F 1.07 µM
O=[N+]([O-])c1ccc([N+](=O)[O-])c(Nc2ccc(N3CCOCC3)cc2)c1 10.7 µM
COc1ccc(NC(=O)COc2cccc3c2CCN(C)C3=O)c(OC)c1 12 µM
CCCCC(Sc1ccc2nnc(-c3ccccn3)n2n1)C(=O)O (configuration not stated) 16.9 µM
CCOc1cc(C=NNC(=O)c2cccc(S(=O)(=O)N3CCCC3)c2)ccc1O 6.01 µM
CCOC(=O)c1cc2c(N)c(C(=O)c3ccc(Br)cc3)sc2[nH]c1=O 1.9 µM
Oc1c(C(c2ccc(Cl)cc2)N2CCCC2)cc(Cl)c2cccnc12 (configuration not stated) 6.75 µM
CN(C)C1=C2C=CC=CC2/C(=C2/C=Cc3ccccc32)C=C1 (configuration not stated) 8.49 µM
CC(SC1=NCCS1)C(=O)Nc1nnc(-c2ccc(Br)cc2)s1 (configuration not stated) 6.01 µM
c1ccc(CSc2ccc3nnc(-c4ccccn4)n3n2)cc1 19 µM
O=C(Nc1ccccc1)C1=C(c2ccccc2)S(=O)(=O)CCS1(=O)=O 13.5 µM
O=C(O)c1ccc2nc(-c3ccco3)c(-c3ccco3)nc2c1 8.49 µM
O=C(Cc1ccc(F)cc1)Oc1ccc(C(=S)N2CCCC2)cc1 15.1 µM
OCCN(Cc1cccnc1)Cc1ccccn1 5.36 µM
COc1cc(N(C)C)ccc1/C=C1\C=Cc2ccccc21 7.57 µM
O=C(Nc1ccc(S(=O)(=O)Nc2cnc3ccccc3n2)cc1)c1ccc(Cl)c([N+](=O)[O-])c1 16.9 µM
CC1=NN(c2ccccc2)C(=O)/C1=C\C=C1/N(C)c2ccccc2C1(C)C 7.57 µM
COC(=O)c1cc2c(ccc3ccccc32)oc1=O 7.57 µM
O=C(O)CCN1C(=O)/C(=C/c2ccc(-c3nc4ccccc4s3)o2)SC1=S 3.79 µM
O=C(O)C(Cc1ccccc1)N1C(=O)/C(=C/C=C/c2ccco2)SC1=S (configuration not stated) 6.75 µM
CN(C)c1ccc(/C=C2\c3ccccc3-c3ccc(N(C)C)cc32)cc1 5.36 µM
O=C(O)c1ccccc1-c1ccccc1C(=O)Nc1ccc2c(c1)[nH]c(=O)c1ccccc12 7.57 µM
O=C(O)c1cc(N2N=C(C(F)(F)F)/C(=C/C=C/c3ccco3)C2=O)ccc1Cl 1.51 µM
O=C(CSc1ccc(-c2ccccn2)nn1)Nc1cccc(F)c1 3.79 µM
O=C(Nc1nc(-c2ccccn2)cs1)c1cccc(S(=O)(=O)N2CCOCC2)c1 1.51 µM
COc1ccc(-n2nc(C)cc2Nc2ccccc2C(=O)O)cc1 6.01 µM
CC(=O)N1CCN(/[N+]([O-])=N/Oc2ccc([N+](=O)[O-])cc2[N+](=O)[O-])CC1 19 µM
COc1ccc(S(=O)(=O)c2c(O)c3ccc(C(=O)Nc4cccc(F)c4)cc3[nH]c2=O)cc1 0.338 µM
O=C(NN1C(=O)/C(=C\c2ccc(O)c([N+](=O)[O-])c2)SC1=S)c1ccccc1Cl 12 µM
Cc1cc(C)nc(-n2nc(C)cc2NC(=O)c2cc3ccccc3oc2=O)n1 5.36 µM
O=C(O)CCCCCNS(=O)(=O)c1cccc2c1C(=O)c1ccccc1C2=O 6.01 µM
CN1CCN(C(c2ccccn2)c2cc(Cl)c3cccnc3c2O)CC1 (configuration not stated) 2.39 µM
CC(C)Nc1nnc(SCC(=O)Nc2ccc3c(c2)C(=O)c2ccccc2C3=O)s1 6.75 µM
CCC(C)c1ccc2oc(-c3ccc(NC(=O)c4ncn[nH]4)cc3)nc2c1 (configuration not stated) 15.1 µM
COc1ccc2c(c1)C=C/C2=C\c1ccc(N(C)C)cc1 5.36 µM

Potency, inactive:
O=C(Nc1cc(S(=O)(=O)N2CCOCC2)ccc1Cl)c1cc(=O)c2ccccc2o1
COc1ccccc1NC(=O)NCCN1CCN(C(=O)Nc2ccccc2OC)CC1
N#Cc1ccc(CSc2nnc(-c3c[nH]c4ccccc34)n2-c2ccccc2)cc1
COc1cc(N)c(Cl)cc1C(=O)N[C@H]1CCN(CCCOc2ccc(F)cc2)C[C@H]1OC
COc1cc(NC(=O)c2ccccc2Cl)ccc1NC(=O)c1cccs1
CCOC(=O)c1c2ccc(OCC(=O)NN)cc2n2ccccc12
Cc1ccccc1NC(=O)C1CCN(C(=O)N2CCOc3ccccc32)CC1
O=C(C1CCN(c2nnc(-n3cccc3)s2)CC1)N1CCOCC1
O=C(Nc1cccc(-c2nnc(-c3ccco3)o2)c1)c1ccccc1
Cc1ccc(NC(=S)N2CCc3[nH]c4ccccc4c3C2)cc1
CCOC(=O)CNC(=O)C1CCCN(c2ncccn2)C1 (configuration not stated)
COc1ccc(S(=O)(=O)N2CCN(C(=O)c3cc4c(s3)CCC4)CC2)cc1
CC(NC(=O)c1cc2c(s1)CS(=O)(=O)C2)c1ccccc1 (configuration not stated)
CCCc1cc(=O)[nH]c(SCC(=O)Nc2ccc(C)cc2)n1
CCn1c2ccccc2c2cc(NC(=O)COC(=O)c3ccc(NC(=O)CC#N)cc3)ccc21
O=C(Cc1ccccc1F)Nc1cccc(S(=O)(=O)N2CCCCC2)c1
Cc1ccc(NC(=O)COc2ccc(S(=O)(=O)N3CCOCC3)cc2)cc1
NC(=O)C1CCN(CC(=O)Nc2ccc3c(c2)OCO3)CC1
O=C(NC1CCCC1)c1cc(=O)[nH]c2ccccc12
CCC(=O)Nc1ccc(-c2nnc(SCc3ccccc3)n2C)cc1
CCN(CC)C(=O)c1ccc(O)c(OC)c1
CCOc1ccc(Nc2nc(N)nc(CN(C)C3CCCCC3)n2)cc1
S=C(NC1CC1)NC1CCCc2ccccc21 (configuration not stated)
O=C(O)CSCc1nc2cccnc2n1C1CCCCC1
CCN(CC)CCNC(=O)c1ccc(N)cc1
Cc1ccc(S(=O)(=O)Nc2c(C)n(C)n(-c3ccccc3)c2=O)cc1C(=O)OC(C)C(=O)N(C)c1ccccc1 (configuration not stated)
O=C(O)c1c2c(nc3ccc(S(=O)(=O)N4CCC(C(=O)NC5CCCC5)CC4)cc13)CCCCC2
Cn1c(=O)c2[nH]c(COc3ccccc3)nc2n(C)c1=O
CCCCC1=CC2=C(c3ccco3)C(=O)C(C)(OC(=O)c3ccc(OC)cc3)C(=O)C2=CN1CCc1ccccn1 (configuration not stated)
COc1ccc(Nc2nc(C(C)(C)C)nc3c2nnn3Cc2ccccc2Cl)cc1OC
COc1ccc(CN(CCN(C)C)c2ccccn2)cc1
COc1ccc(C(=O)CC(=O)Nc2ccc([N+](=O)[O-])cc2)cc1
O=C(NC1=C(Nc2ccc(F)cc2)C(=O)c2ccccc2C1=O)c1ccc(Cl)cc1
CC(=O)Oc1ccc(N2C(=O)c3cccc4c([N+](=O)[O-])ccc(c34)C2=O)cc1
NC(=O)[C@@H]1CC2(CC(c3cccc(NC(=O)COc4ccc(Cl)cc4)c3)=NO2)CN1C(=O)COc1ccc(Cl)cc1 (some centres not stated)
O=C(CSc1nnc2c(Cl)cc(Cl)cn12)NC1CCS(=O)(=O)C1 (configuration not stated)
Cc1cc(C(=O)COC(=O)c2ccc(O)cc2)c(C)n1CCc1ccc(F)cc1
